Test [1] in a line: NCI Yeast Anticancer Drug Screen. Data for the rad50 strain (AID 155).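 Note: 0% = growth of vehicle-only cultures of the same strain.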 As to conditions: S. cerevisiae rad50 strain growth inhibition, hits give high values. A digest of the protocol: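 Growth of the mutant yeast was measured after compound exposure and referenced to vehicle-treated cultures.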
A short description of test [2]: NCI Yeast Anticancer Drug Screen. Data for the mec2-1 strain (AID 157). Conditions: S. cerevisiae mec2-1 strain, hits give high values. A digest of the protocol:
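Growth inhibition is read against vehicle-treated controls after compound exposure of the mec2-1 yeast strain, which is defective in DNA damage repair or cell cycle control.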

Test [3] can be described thus: NCI Yeast Anticancer Drug Screen. Data for the sgs1 mgt1 strain (AID 161).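 Note: 0% = growth of cultures given vehicle only.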 As to conditions: S. cerevisiae sgs1 mgt1 strain, hits give high values. The method in brief:
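Compounds are added to genetically altered yeast, and growth is compared with cultures given vehicle alone to give percent inhibition.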

Test [4] in a line: NCI Yeast Anticancer Drug Screen. Data for the cln2 rad14 strain (AID 165).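 Note: 0% = growth equal to vehicle treated cultures.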 Conditions: S. cerevisiae cln2 rad14 strain, hits give high values. A digest of the protocol:
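Growth inhibition, relative to vehicle-treated controls, is the read-out. The test organism is a yeast strain with defined genetic alterations, cln2 rad14.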

A short description of test [5]: NCI Yeast Anticancer Drug Screen. Data for the bub3 strain (AID 167). Conditions: S. cerevisiae bub3 mutant strain, hits give high values. A digest of the protocol: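 Whole-cell yeast assay. The mutant strain was incubated with compounds, and growth inhibition was determined by comparison with vehicle-treated cells.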
Test [6] is described as follows: NCI Yeast Anticancer Drug Screen. Data for the mlh1 rad18 strain (AID 175). Conditions: S. cerevisiae mlh1 rad18 strain growth inhibition, hits give high values. A digest of the protocol: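 Cells of a genetically altered yeast strain, deficient in DNA damage repair, were treated with compound. Their growth was then compared with that of vehicle-treated cultures to give inhibition.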

Where [7] appears, read: at 5.0 µM (retest, dose inferred, filed as 0.5).
Setting [8] is: at 50.0 µM (retest, dose inferred, filed as 5.0).

The structures appear in SMILES notation. Compounds without any hit were thinned out: in the full panel of roughly 79,000, 15% have a hit. Unmarked numbers belong to inactive results. Activity calls are given as the source filed them. Cut-off read from the data, not from the text of the source: active = growth inhibition above about 70%; inactive = the rest.

As for `O=C1C(Br)=C(C2CCCCC2)C(=O)c2ccccc21`, the growth inhibition in test [1] (setting [7]) was 54%; in test [1] (setting [8]), 99% (active); in test [1] (at 50.0 µM) it was 101% (active); in test [2] (setting [7]) it was 59%; in test [2] (setting [8]) it was 100% (active); in test [2] (at 50.0 µM), 99.7% (active). Further, the growth inhibition in test [3] (setting [7]) is 78% (active); in test [3] (setting [8]) it was 99% (active); in test [3] (at 50.0 µM), 99.6% (active); in test [4] (setting [7]) it was 20%; in test [4] (setting [8]), 99% (active); in test [4] (at 50.0 µM), 100% (active). The growth inhibition in test [5] (setting [7]) was 24%; in test [5] (setting [8]), 100% (active); in test [5] (at 50.0 µM), 99.5% (active); in test [6] (setting [7]) it was 83% (active); in test [6] (setting [8]), 99% (active); in test [6] (at 50.0 µM) it was 99.2% (active).

Regarding `O=[N+]([O-])c1ccc(NC(=S)N/N=C(\c2ccccc2)c2ccccn2)cc1`, the growth inhibition in test [1] (setting [7]) was 8%; in test [1] (setting [8]), 73% (active); in test [1] (at 50.0 µM) it was 63.1%; in test [2] (setting [7]), -32%; in test [2] (setting [8]) it was 79% (active); in test [2] (at 50.0 µM), 66.2%. Also, the growth inhibition in test [3] (setting [7]) is -19%; in test [3] (setting [8]) it was 87% (active); in test [3] (at 50.0 µM) it was 79.5% (active); in test [4] (setting [7]), 19%; in test [4] (setting [8]), 75% (active); in test [4] (at 50.0 µM), 72.1% (active). For the same compound, the growth inhibition in test [5] (setting [7]) was -5%; in test [5] (setting [8]) it was 82% (active); in test [5] (at 50.0 µM), 80.8% (active); in test [6] (setting [7]), 11%; in test [6] (setting [8]) it was 89% (active); in test [6] (at 50.0 µM), 79.8% (active).

As to `Oc1cc(-[n+]2ccccc2)c(O)c2ccccc12`, the growth inhibition in test [1] (setting [7]) was 15%; in test [1] (setting [8]), 82% (active); in test [1] (at 50.0 µM) it was -11.2%; in test [2] (setting [7]), 9%; in test [2] (setting [8]), 68%; in test [2] (at 50.0 µM), 3.45%. For the same compound, the growth inhibition in test [3] (setting [7]) is 5%; in test [3] (setting [8]), 80% (active); in test [3] (at 50.0 µM), -5.35%; in test [4] (setting [7]), 9%; in test [4] (setting [8]), 71% (active); in test [4] (at 50.0 µM), 37.8%. In addition, the growth inhibition is 21% in test [5] (setting [7]); 91% (active) in test [5] (setting [8]); 6.3% in test [5] (at 50.0 µM); 28% in test [6] (setting [7]); 83% (active) in test [6] (setting [8]); 20.8% in test [6] (at 50.0 µM).

Consider `COc1ccc(-c2cc(-c3ccco3)c(C#N)c(=S)n2C2OC(CO)C(O)C(O)C2O)cc1` (configuration not stated), for which the growth inhibition is -8% in test [1] (setting [7]); 1% in test [1] (setting [8]); 5.1% in test [1] (at 50.0 µM); 3% in test [2] (setting [7]); -12% in test [2] (setting [8]); 4.3% in test [2] (at 50.0 µM). Further, the growth inhibition is -1% in test [3] (setting [7]); -3% in test [3] (setting [8]); -15.2% in test [3] (at 50.0 µM); 15% in test [4] (setting [7]); 16% in test [4] (setting [8]); 30.1% in test [4] (at 50.0 µM). For the same compound, the growth inhibition is 2% in test [5] (setting [7]); 7% in test [5] (setting [8]); -3% in test [5] (at 50.0 µM); 10% in test [6] (setting [7]); 20% in test [6] (setting [8]); 4.1% in test [6] (at 50.0 µM).

As to `O=C1OCCCN1/N=C/c1ccc([N+](=O)[O-])o1`, the growth inhibition in test [1] (setting [7]) is 16%; in test [1] (setting [8]) it was 59%; in test [1] (at 50.0 µM), 82% (active); in test [2] (setting [7]), 4%; in test [2] (setting [8]), 31%; in test [2] (at 50.0 µM), 55%. Moreover, the growth inhibition in test [3] (setting [7]) is 10%; in test [3] (setting [8]), 65%; in test [3] (at 50.0 µM), 84.8% (active); in test [4] (setting [7]), 2%; in test [4] (setting [8]), 32%; in test [4] (at 50.0 µM), 42.3%. Further, the growth inhibition in test [5] (setting [7]) was 8%; in test [5] (setting [8]), 62%; in test [5] (at 50.0 µM), 52.3%; in test [6] (setting [7]), 24%; in test [6] (setting [8]) it was 78% (active); in test [6] (at 50.0 µM), 89.2% (active).

`CCCCOC(=O)c1ccc(O)c(OC)c1`: the growth inhibition was 3% in test [1] (setting [7]); -13% in test [1] (setting [8]); -19.8% in test [1] (at 50.0 µM); -10% in test [2] (setting [7]); 4% in test [2] (setting [8]); -3.2% in test [2] (at 50.0 µM). Besides, the growth inhibition in test [3] (setting [7]) is 0%; in test [3] (setting [8]), 6%; in test [3] (at 50.0 µM), 5.25%; in test [4] (setting [7]), -5%; in test [4] (setting [8]) it was 2%; in test [4] (at 50.0 µM), -43.9%. Also, the growth inhibition in test [5] (setting [7]) is 85% (active); in test [5] (setting [8]), 96% (active); in test [5] (at 50.0 µM), 95.7% (active); in test [6] (setting [7]), 0%; in test [6] (setting [8]) it was 3%; in test [6] (at 50.0 µM), -11.2%.

Consider `c1ccc(-c2cc(CN3CCOCC3)c(-c3ccccc3)o2)cc1`, for which the growth inhibition is -1% in test [1] (setting [7]); 98% (active) in test [1] (setting [8]); 52.8% in test [1] (at 50.0 µM); -6% in test [2] (setting [7]); 99% (active) in test [2] (setting [8]); 51.9% in test [2] (at 50.0 µM). Further, the growth inhibition in test [3] (setting [7]) is 3%; in test [3] (setting [8]), 99% (active); in test [3] (at 50.0 µM), 57.9%; in test [4] (setting [7]), -6%; in test [4] (setting [8]), 99% (active); in test [4] (at 50.0 µM), 56.4%. Moreover, the growth inhibition in test [5] (setting [7]) was 1%; in test [5] (setting [8]), 99% (active); in test [5] (at 50.0 µM) it was 55.8%; in test [6] (setting [7]) it was -2%; in test [6] (setting [8]), 99% (active); in test [6] (at 50.0 µM), 54.1%.

On to `CCC(=O)C(CC)(c1ccc(OC(C)=O)cc1)c1ccc(OC(C)=O)cc1`, for which the growth inhibition was 13% in test [1] (setting [7]); 82% (active) in test [1] (setting [8]); -20.3% in test [1] (at 50.0 µM); 24% in test [2] (setting [7]); 73% (active) in test [2] (setting [8]); -1.2% in test [2] (at 50.0 µM). For the same compound, the growth inhibition in test [3] (setting [7]) was 9%; in test [3] (setting [8]), 75% (active); in test [3] (at 50.0 µM), 53.1%; in test [4] (setting [7]), 9%; in test [4] (setting [8]), 33%; in test [4] (at 50.0 µM) it was 14.7%. The growth inhibition in test [5] (setting [7]) is 9%; in test [5] (setting [8]), 59%; in test [5] (at 50.0 µM), 35.1%; in test [6] (setting [7]), 21%; in test [6] (setting [8]), 93% (active); in test [6] (at 50.0 µM) it was -1.85%.

As to `CC1=C(C(=O)Nc2cccc(Cl)c2)C(c2ccc([N+](=O)[O-])cc2)C(C(=O)Nc2cccc(Cl)c2)=C(C)N1`, the growth inhibition in test [1] (setting [7]) was 44%; in test [1] (setting [8]) it was 44%; in test [1] (at 50.0 µM), 57.9%; in test [2] (setting [7]) it was 52%; in test [2] (setting [8]), 52%; in test [2] (at 50.0 µM), 81.8% (active). The growth inhibition was 34% in test [3] (setting [7]); 34% in test [3] (setting [8]); 65% in test [3] (at 50.0 µM); 32% in test [4] (setting [7]); 32% in test [4] (setting [8]); 79.5% (active) in test [4] (at 50.0 µM). The growth inhibition was 49% in test [5] (setting [7]); 49% in test [5] (setting [8]); 74.7% (active) in test [5] (at 50.0 µM); 51% in test [6] (setting [7]); 51% in test [6] (setting [8]); 61.8% in test [6] (at 50.0 µM).
